Tau fibril ThT: blocks human tau fibril formation measured by thioflavin T | Potency, µM (top dose mostly 57.4 µM), actives largely listed as inhibitors | actives 2.1% (n = 270,000) | P10636 | recombinant tau K18 P301L, heparin-induced fibrillization, ThT fluorescence; active = well fitted curve in the direction sought with a large enough effect; inconclusive = small, poorly fitted or top-dose-only effect, or another doubt; inactive = no such curve, though single readings can be large; an effect the other way counts as inactive or inconclusive; also: nearly all actives have a fitted effect of over 55% in size
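Using a mix of unlabeled (15 uM) and Alexa 594-labeled (0.24 uM) tau K18 P301L, heparin-triggered fibrillization over 6 hr at 37 C was scored by ThT fluorescence.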
Tau fluor counter: counter-screen for tau fibril formation inhibitors; tau K18 P301L Alexa594 fluorescence, heparin fibrillization; Potency, µM (doses to about 57.7 µM); actives 0.93% (n = 280,000); AID 1463; active = well fitted curve in the direction sought with a large enough effect; inconclusive = small, poorly fitted or top-dose-only effect, or another doubt; inactive = no such curve, though single readings can be large; an effect the other way counts as inactive or inconclusive; also: nearly all actives have a fitted effect of over 55% in size
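Human tau K18 P301L (15 uM unlabeled, 0.24 uM Alexa 594-labeled) in 100 mM sodium acetate pH 7 with 20 uM heparin, 6 hr at 37 C. ThT 30 uM added, 1 hr ambient; Alexa 594 FP and total fluorescence read at 555/632 nm.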
JMJD2E inh: inhibitors of human JMJD2E histone demethylase. B2RXH2. JMJD2E catalytic domain, FDH-coupled NADH fluorescence (FDH is formaldehyde dehydrogenase). Potency, µM (series often up to 57.1 µM), usual class: inhibitors. actives 1.6% (n = 230,000). AID 2147; also: nearly all actives have a fitted effect of over 50% in size
ALDH1A1 block: ALDH1A1 (human) enzyme inhibition. Purified ALDH1A1, NADH fluorescence, propionaldehyde substrate. Potency, µM (top dose mostly 75.3 µM), most hits filed as inhibitors. actives 7.3% (n = 220,000). AID 1030
Target sequence (P00352 whole entry, looked up): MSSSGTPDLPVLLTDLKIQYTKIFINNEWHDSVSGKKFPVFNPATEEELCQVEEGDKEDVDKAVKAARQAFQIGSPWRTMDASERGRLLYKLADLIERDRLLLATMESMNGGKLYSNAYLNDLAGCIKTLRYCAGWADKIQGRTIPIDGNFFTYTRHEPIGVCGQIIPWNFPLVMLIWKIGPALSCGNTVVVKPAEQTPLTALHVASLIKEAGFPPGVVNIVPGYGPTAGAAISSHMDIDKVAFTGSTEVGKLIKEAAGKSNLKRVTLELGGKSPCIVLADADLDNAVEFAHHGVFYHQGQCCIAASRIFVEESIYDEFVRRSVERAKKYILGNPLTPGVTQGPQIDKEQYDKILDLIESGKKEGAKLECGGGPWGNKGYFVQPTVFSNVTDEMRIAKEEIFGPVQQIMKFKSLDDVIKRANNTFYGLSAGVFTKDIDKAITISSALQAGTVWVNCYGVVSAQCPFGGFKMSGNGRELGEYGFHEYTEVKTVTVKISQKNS
HPGD block: inhibitors of human 15-hydroxyprostaglandin dehydrogenase (HPGD); P15428; purified HPGD, NADH fluorescence kinetic, PGE2 substrate; Potency, µM, actives largely listed as inhibitors; actives 4.3% (n = 150,000); AID 894
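NADH formation kinetics: reaction with 30 uM PGE2 and 1 mM NAD+ (final), 20 nM enzyme, Tris-HCl pH 8 with Tween 20, after 15 min compound preincubation at room temperature. Fluorescence change, last versus first of five reads.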
Tau fibril FP: inhibitors of human tau fibril formation | P10636 | K18 P301L tau heparin fibrillization, Alexa594 FP, 6 h | Potency, µM (top dose mostly 57.7 µM), actives largely listed as inhibitors | actives 0.39% (n = 280,000) | AID 1468; active = well fitted curve in the direction sought with a large enough effect; inconclusive = small, poorly fitted or top-dose-only effect, or another doubt; inactive = no such curve, though single readings can be large; an effect the other way counts as inactive or inconclusive; also: nearly all actives have a fitted effect of over 55% in size
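Read-out: fluorescence polarization of Alexa 594-labeled tau (0.24 uM), 555 nm excitation, 632 nm emission. Mixtures held 15 uM unlabeled K18 P301L, compound and 20 uM heparin, pH 7 acetate buffer, incubated 6 hr at 37 C.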
Hits are given with their value; . = inactive; ? = inconclusive; / = no result given; [ ] = dose if it differs, or a comment. Only some compounds are listed: those with a hit (about 9.9% of all), similar ones and a draw of the others. Unless noted, calls follow the shape of the dose curve; as a rule, active = well fitted inhibition curve with a large enough effect (not every such curve was filed as active); inconclusive = small, poorly fitted or top-dose-only effect, or another doubt; inactive = no such curve, though single readings can be large or run the other way.

SMILES | Tau fibril ThT | Tau fluor counter | JMJD2E inh | ALDH1A1 block | HPGD block | Tau fibril FP
O=C(CCSc1ccccc1)N1CCN(c2ccccc2)CC1 | ? | . | . | . | / | .
Cc1ccc2c(c1)C(=O)C(=O)N2CCCOc1ccccc1C | . | .[2.34 µM] | ? | . | / | .
O=C(/C=C/c1ccccc1F)c1cccc([N+](=O)[O-])c1 | ? | ? | . | ? | . | .
COc1ccc(C(=O)N/C(=C\c2cccc([N+](=O)[O-])c2)C(=O)Nc2cccc(C(=O)O)c2)cc1 | . | . | . | 12.6µM | / | .
CC(C)(C)NS(=O)(=O)c1ccc(CCC(=O)Nc2ccc3c(c2)OCCO3)cc1 | . | . | . | 4µM | . | .
O=C(O)c1ccc(Cl)c2c1C1C=CCC1C(c1ccccn1)N2 (stereo unspecified) | 14.1µM | 14.1µM[quencher] | 25.1µM | ? | ? | ?
Cc1ccc(NC(=O)CCN2CCN(C/C=C/c3ccccc3)CC2)cc1C | . | . | . | 14.1µM | . | .
Cc1[nH]n(-c2ccccc2)c(=O)c1C=Nc1cccc2cccnc12 | ? | ? | ? | . | . | .
CCCCn1cc2c(c1-c1ccc(Cl)cc1)c(=O)n(C)c(=O)n2C | . | . | / | / | / | .
Cc1c(Cl)cccc1NC(=O)c1ccc2c(c1)nnn2C1CCCC1 | . | . | / | / | / | .
Cc1cc(C)cc(NC(=S)NCC2CCCO2)c1 (stereo unspecified) | . | . | . | . | 14.1µM | .
Cc1cccc(CNc2ccnc(-c3ccc(C(=O)N(C)C)cc3)n2)c1 | . | . | . | ? | 8.91µM | .
CCN(CC)C(=O)c1sc(NC(=O)C(Sc2ccccc2)c2ccccc2)c(C(=O)OC(C)C)c1C (stereo unspecified) | . | . | . | . | . | .
O=C(Nc1ccc(OCC(=O)N2CCC(Cc3ccccc3)CC2)cc1)c1ccco1 | ? | . | . | 10µM | . | .
CC1(C)CC(=O)C2=C(C1)OC(N)=C([N+](=O)[O-])C2c1ccc(F)cc1 (stereo unspecified) | . | . | . | / | / | .
COc1cc(-c2nnc(SCc3c(F)cccc3Cl)o2)cc(OC)c1OC | . | . | . | 4.5µM | ? | .
COc1cc(/C=C/C(=O)c2ccc(O)cc2)ccc1OCC#N | ? | . | . | ? | . | .
O=C1NCCCC2c3cc(O)c4ccccc4c3OC12N1CCCCC1 (stereo unspecified) | 13µM | ? | ? | ? | . | ?
CC(C)c1ccc(C(=O)NCCCN(C)C)cc1 | . | . | . | . | 14µM | .
CC(C)(C)C1CCc2onc(C(=O)N3CCOCC3)c2C1 (stereo unspecified) | . | . | . | 25µM | . | .
Cc1cc(-c2nc3cccnc3s2)ccc1NS(=O)(=O)c1ccc2c(c1)OCCO2 | . | . | ? | ? | ? | .
Cc1[nH]c2ccccc2c1C(=O)CSC(=S)N(C)C1CCCCC1 | . | ? | . | ? | . | 25µM
CCn1nnnc1-c1ccc(OC)c(S(=O)(=O)Nc2ccc(C)c(C)c2)c1 | . | . | . | 7.08µM | . | .
O=C(CSc1n[nH]c(-c2ccco2)n1)N1c2ccccc2Sc2ccccc21 | . | . | . | 7.94µM | 12.6µM | .
COc1cc(-c2c(C#N)c(N)nc(SCc3ccncc3)c2C#N)cc(OC)c1OC | . | ? | ? | . | 12.6µM | .
COc1ccc2nc(SCC(C)=O)c(C#N)cc2c1 | 4.5µM | . | . | . | . | .
COC(=O)C1=C(C(=O)OC)[C@@H]2N(Cc3ccccc3)c3ccccc3[C@@]23C[C@@H](C(=O)OC)N(C(=O)C2CCC2)C3=N1 | .[11.5 µM] | .[11.6 µM] | .[11.4 µM] | .[13.5 µM] | . | .[11.6 µM]
COc1ccc(OC)c(CNS(=O)(=O)c2ccc3[nH]c4c(c3c2)CCCCC4)c1 | . | ? | / | / | / | .
CC(C)=C1C(=O)NN(c2ccc(C)c(Cl)c2)C1=O | ? | . | . | . | 16µM | .

Assay outcomes from PubChem.
